The source of these data is PubChem BioAssay AID739 (SRMLSC, 2007).

Among all 98,000 compounds or so, about 880 (0.9%) were called active. No stated cut-off is given here; in the data, active means inhibition above about 30%; inactive means the rest. The sample as a whole holds a higher share of actives than the screen did.

The nature of this assay: phenotypic screen on post-Golgi transport, primary screen (AID 739).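 Further: yeast cells grown in 1536-well plates; yeast grown about 18 h at 30C before absorbance read.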 To be noted: post-Golgi transport phenotypic cell assay; at 10 µM; stronger effect = higher value.
The inhibition is the change of the read-out against control, counted positive when it falls. In the case of `Cc1nn(C)c(Oc2ccc(Cl)cc2)c1C=O`, the inhibition was -3.55% (inactive).

For the molecule `COc1ccc(C(=O)NC(=S)NNC(=O)CCc2ccccc2)cc1`, the inhibition was 0.19% (inactive).

As to `COc1ccc(-c2csc3nc(-c4ccccc4F)oc(=O)c23)cc1OC`, the inhibition is 6.4% (inactive).

Regarding `COc1ccc2c(c1)CCc1c(C(=O)N3CCCC3)noc1-2`, the inhibition was -1.12% (inactive).

On to `COc1ccc(C(CNC(=O)c2cccnc2SC)N2CCOCC2)cc1` (stereo unspecified), for which the inhibition is -3.85% (inactive).

`CCCn1nc2cc(C(=O)NCc3ccccc3)ccc2c1OCC`: the inhibition is 2.26% (inactive).

Regarding `CCOc1ccc(OCC)c(NC(=O)CN(C)S(=O)(=O)c2cccc3nsnc23)c1`, the inhibition was 1.42% (inactive).

For `CC(C)Cc1oc(C(=O)O)cc1CN`, the inhibition was -3.35% (inactive).

With `O=[N+]([O-])c1ccc(Oc2ccc(F)cc2Br)c2ccncc12`, the inhibition was 54.4% (active).

For `CC12c3ccccc3C(c3ccccc31)C1C(=O)N(Cc3cccnc3)C(=O)C12` (stereo unspecified), the inhibition was 2.75% (inactive).

As to `CCC(=O)Nc1cccc(NC(=O)c2cccnc2)c1`, the inhibition was -2.1% (inactive).

Consider `COc1cc(Cl)c(S(=O)(=O)N2CCN(Cc3ccc4c(c3)OCO4)CC2)cc1Cl`, for which the inhibition was 38.9% (active).

With `COCc1[nH][nH]c(=O)c1C=Nc1ccc(F)cc1F`, the inhibition was 5.45% (inactive).

With `Cc1n[nH]c(=O)n1-c1ccc(Oc2ccccc2)cc1`, the inhibition is -19.2% (inactive).

For `COc1ccc(C2CC(=O)Nc3cc(C)c(C)cc32)c(OC)c1OC` (stereo unspecified), the inhibition was 11.7% (inactive).

In the case of `N#Cc1nc(-c2ccc(OCc3ccccc3)cc2)oc1NCCCN1CCOCC1`, the inhibition was 5.49% (inactive).

For the molecule `CNS(=O)(=O)c1cnccc1N1CCN(c2cccc(C)c2)CC1`, the inhibition was -3.21% (inactive).

Turning to `O=C(CC(O)(C(F)(F)F)C(F)(F)F)Nc1ccc(Cl)c(Cl)c1`, the inhibition is 105% (active).

On to `O=C(CSCc1ccc(Cl)cc1)N1CCCCC1`, for which the inhibition was -4.56% (inactive).

Turning to `CC1=NCCN1S(=O)(=O)c1ccc(Br)c(C)c1`, the inhibition is 3.83% (inactive).

Turning to `Cc1cc(C)c([N+](=O)[O-])cc1-c1ccc(/C=N/NC(=O)c2nonc2N)o1`, the inhibition was -6.17% (inactive).

On to `CCN1CCN(c2c(Cl)cccc2NC(=O)c2ccc(Br)o2)CC1`, for which the inhibition is 30.4% (active).

Consider `O=C(Nc1cccc(Cl)c1)Nc1nnc(-c2ccccc2)o1`, for which the inhibition is -5.96% (inactive).

As to `O=C(O)C1CCCN(S(=O)(=O)c2cccc3cccnc23)C1` (stereo unspecified), the inhibition was -3.64% (inactive).

As for `Cn1cc(S(=O)(=O)N2CCC(Cc3ccccc3)CC2)c(=O)n(C)c1=O`, the inhibition was 7.01% (inactive).

As for `CCOc1cccc(NC(=O)C2CCCN(S(=O)(=O)c3ccc(OC)cc3)C2)c1` (stereo unspecified), the inhibition was -5.63% (inactive).

With `NC(=NC(=O)c1ccccc1)N1CCOCC1`, the inhibition was -0.16% (inactive).

Turning to `COc1ccc2c(c1)CCc1c(C(=O)Nc3c(C)n(C)n(-c4ccccc4)c3=O)noc1-2`, the inhibition is 3.19% (inactive).

In the case of `CCC(=O)NC(Nc1cc(C)ccn1)(C(F)(F)F)C(F)(F)F`, the inhibition was 6.28% (inactive).

As to `Nc1c(-c2ccc(F)cc2)cnc2ncnn12`, the inhibition was 15.1% (inactive).

Turning to `Cc1cc2cc3c(cc2nc1SCC(=O)Nc1c(C)cccc1C)CCC3`, the inhibition is -0.36% (inactive).

`CC1CCN(CC(=O)c2c[nH]c3ccccc23)CC1`: the inhibition is 0% (inactive).

For the molecule `Cc1ccc(/C=N/NC(=O)C(NC(=O)c2ccccc2)c2n[nH]c(=O)c3ccccc23)cc1` (stereo unspecified), the inhibition is 0.64% (inactive).

Regarding `Cc1ccc(SC(=O)COc2ccc(C)c(C)c2)cc1`, the inhibition was 35.3% (active).

As to `Cc1ccccc1/[N+]([O-])=C/c1ccncc1`, the inhibition is -1.29% (inactive).

Regarding `CCOc1ccc(NC(=O)CCS(=O)(=O)c2cccc3nsnc23)cc1`, the inhibition is -1.86% (inactive).

Turning to `Cc1ccc(SCC(=O)Nc2ncc(C)s2)cc1`, the inhibition was -7.09% (inactive).

Regarding `CCN1CCN(C(=O)c2cc3cc4ccc(OC)cc4nc3s2)CC1`, the inhibition was 1.48% (inactive).

Take `CC1CC2=C(CC1/C=N/NC(N)=S)C(C)(C)CCC2` (stereo unspecified): the inhibition is 100% (active).

Consider `O=C(CCS(=O)(=O)c1cccc2nsnc12)N1CCN(c2ccccc2F)CC1`, for which the inhibition was 6.04% (inactive).

As for `Cn1cc(S(=O)(=O)N2CCN(c3ccc(F)cc3)CC2)c(=O)n(C)c1=O`, the inhibition was -6.58% (inactive).

Take `COC(=O)c1cc(NC(=O)C2C3C=CC(C3)C2C(=O)O)cc(C(=O)OC)c1` (stereo unspecified): the inhibition is 2.17% (inactive).

As for `O=C(Nc1ccccc1)OCc1cc(-c2ccc(Cl)cc2)on1`, the inhibition is -5.71% (inactive).

Consider `Cc1ccc(C2(C(F)(F)F)N=C3Sc4cc(C)cc(C)c4N3C(=O)N2)cc1` (stereo unspecified), for which the inhibition was 90.2% (active).

As for `Cc1noc(/C=C/c2ccco2)c1S(=O)(=O)N1CCC(C(=O)N2CCc3ccccc32)CC1`, the inhibition is -4.89% (inactive).

With `COC(=O)C1CCN(CC(N)=O)CC1`, the inhibition was 0% (inactive).

For the molecule `O=C(Nc1nnc(-c2ccc(Cl)cc2)o1)c1ccccc1Br`, the inhibition is 78.2% (active).

As for `N/C(=N\OC(=O)CCC1CCCCC1)c1ccccn1`, the inhibition was 13.9% (inactive).

Turning to `CCOc1ccc(-c2cn(S(=O)(=O)c3cccc4nsnc34)nc2N)cc1`, the inhibition was 46.9% (active).

`Cc1ccc(-c2nc3ccccc3[nH]2)cc1N`: the inhibition is 0.67% (inactive).

On to `COc1ccc(C2CC(c3ccccc3)Nc3ncnn32)cc1` (stereo unspecified), for which the inhibition was 4.34% (inactive).

In the case of `CCCc1ccc(-c2c(C)sc(NC(=O)c3ccnn3C)c2C#N)cc1`, the inhibition was -9.37% (inactive).

`FC(F)(F)COc1nc(N2CCCCC2)nc(N2CCNCC2)n1`: the inhibition is 33.5% (active).

Take `COc1ccc2ccccc2c1CNCc1ccccn1`: the inhibition is 0.33% (inactive).

In the case of `Cc1cc(-c2ccc(/C=N/n3cnnc3)o2)c([N+](=O)[O-])cc1C`, the inhibition was 59.7% (active).

As for `CCC1(C)Cc2c(sc3nc(SC)nc(N)c23)CO1` (stereo unspecified), the inhibition is -2.83% (inactive).

In the case of `CCc1c(C)sc(NC(=O)c2ccc(Br)o2)c1C(=O)OC`, the inhibition is 2.81% (inactive).

In the case of `COc1cccc(CNc2nc3nc4c(c(=O)n3[nH]2)CCC4)c1`, the inhibition is -5.47% (inactive).

With `O=C(NCCc1ccccc1)/C(=C\c1ccc([N+](=O)[O-])cc1)NC(=O)c1ccccc1`, the inhibition is 4.97% (inactive).

As to `Cc1ccc(OCC(O)CN2CCN(CC(O)COc3ccc(C)cc3Cl)CC2)c(Cl)c1` (stereo unspecified), the inhibition is 67.9% (active).

In the case of `CCOc1ccc(-c2c(C)n([O-])c3c([n+]2=O)CCCC3)cc1`, the inhibition is 0.66% (inactive).

`COC(=O)c1ccccc1OCC(=O)N1CCN(c2ccc(Cl)cc2)CC1`: the inhibition is 5.12% (inactive).

With `CC(C)C(NS(=O)(=O)c1cccs1)C(=O)Nc1nc(C(C)(C)C)cs1` (stereo unspecified), the inhibition is 7.03% (inactive).

Regarding `Cn1c(Cn2nnc3ccccc32)nnc1SCC(=O)c1ccccc1F`, the inhibition is 11.5% (inactive).

With `CSc1ncccc1C(=O)OCC(=O)N1CCOCC1`, the inhibition was 31.5% (active).

On to `Cc1nn(CC(=O)Nc2nc3ccccc3s2)c(C)c1[N+](=O)[O-]`, for which the inhibition was -1.92% (inactive).

On to `O=C1c2cccc3cc(Br)cc(c23)C(=O)N1Nc1ccccc1`, for which the inhibition was -2.04% (inactive).

Consider `CCOc1ccccc1NC(=O)Nc1cc(OC)ccc1OC`, for which the inhibition is 1.32% (inactive).

For the molecule `CC(=O)c1ccc(Cc2ncc(C(F)(F)F)cc2Cl)s1`, the inhibition was 6.38% (inactive).

Regarding `O=C(NC(Nc1nc2ccc([N+](=O)[O-])cc2s1)(C(F)(F)F)C(F)(F)F)c1ccccc1`, the inhibition was 102% (active).

Turning to `Cc1cc([N+](=O)[O-])c(-c2ccc(/C=N/n3cnnc3)o2)cc1Cl`, the inhibition is 99.8% (active).

`Cc1ccc(C(=O)c2c(NC(=O)c3ccccc3)sc(C)c2C)cc1`: the inhibition is 0% (inactive).

On to `Cc1c(CCO)c(=O)n(-c2ccccc2)n1S(=O)(=O)c1ccc(F)cc1`, for which the inhibition was -6.46% (inactive).

Turning to `CCc1nc2oc3ccccc3c(=O)c2c(=O)n1Cc1ccc(OC)cc1`, the inhibition was 8.05% (inactive).

As to `COC(=O)C(C(=O)Nc1cccc(C)n1)C1CCCCCC1` (stereo unspecified), the inhibition is -2.06% (inactive).

`Cc1cc(=O)oc2ccc(OCC(=O)O)cc12`: the inhibition was 2.48% (inactive).

Consider `CS(=O)(=O)N(CC(=O)N1CCN(Cc2ccc3c(c2)OCO3)CC1)c1ccc2c(c1)OCO2`, for which the inhibition is 6.95% (inactive).

For `COc1c(C)cccc1C(=O)Nc1cc(Cl)ccc1N1CCOCC1`, the inhibition was 64.3% (active).

For `O=S(=O)(c1ccc(F)cc1)n1ccc(-c2cnc(-c3ccccc3)s2)n1`, the inhibition was -10% (inactive).

In the case of `CC(Oc1ccc2ccccc2c1)C(=O)NNC(=S)NC(=O)c1ccco1` (stereo unspecified), the inhibition was 43% (active).

Turning to `Cn1nc([N+](=O)[O-])nc1Sc1ccc(C(C)(C)C)cc1`, the inhibition is 0.31% (inactive).

In the case of `N#Cc1nc(COc2ccc(-c3ccccc3)cc2)oc1NCc1cccnc1`, the inhibition was 99.8% (active).

Turning to `COc1ccc(CC(=O)Nc2ccc(-c3nnc(-c4ccc(C)cc4)o3)cc2)cc1`, the inhibition was 5.17% (inactive).

For `CC(=O)Nc1cc(C(=O)O)ccc1S(=O)(=O)c1ccc(Cl)cc1`, the inhibition was -1.65% (inactive).

In the case of `COCCNC(=O)COc1ccc(C)c(C)c1`, the inhibition was 4.17% (inactive).

For `O=C1C2C3C=CC(C4CC34)C2C(=O)N1/N=C/c1ccc(-c2ccccc2[N+](=O)[O-])o1` (stereo unspecified), the inhibition was 3.37% (inactive).

On to `Cc1ccc(CNC(=O)c2ccccc2CCc2ccccc2)cc1`, for which the inhibition was -2.21% (inactive).

As for `FC(F)Oc1ccccc1C1CC(c2ccc(Br)s2)Nc2ncnn21` (stereo unspecified), the inhibition was 39.4% (active).

With `CCOC(=O)/C(C#N)=C/c1ccc(OCC(=O)Nc2ccccc2)c(OC)c1`, the inhibition is 6.16% (inactive).

Take `COc1ccc2c(c1)CCc1c(C(=O)N3CCc4ccccc4C3)noc1-2`: the inhibition is 40.4% (active).

As to `CC(C)C(=O)OCC(=O)Nc1ccc2c(c1)CCC2`, the inhibition is 7.4% (inactive).

Consider `O=C1c2ccccc2C2=Nc3ccccc3SC(c3ccccc3F)C12` (stereo unspecified), for which the inhibition was 103% (active).

`COc1ccc(NC(=O)Nc2ccc3nsnc3c2)cc1`: the inhibition is -0.7% (inactive).

For `Cc1nc2ccccc2c(=O)n1CCCn1ccnc1`, the inhibition is 2.21% (inactive).

In the case of `CCNCc1cc2cc(C)ccc2[nH]c1=O`, the inhibition was 6.62% (inactive).

For the molecule `CS(=O)(=O)N1CCN(c2ccc(C(=O)NC3C4CC5CC(C4)CC3C5)cc2[N+](=O)[O-])CC1` (stereo unspecified), the inhibition is -5.58% (inactive).
